From PubChem BioAssay AID1259422 (The Scripps Research Institute Molecular Screening Center, 2018)
The whole screen tested about 640,000 compounds, of which about 9,300 (1.5%) were called active. The sample holds actives, similar compounds and a random draw of the others, so the mix is not that of the screen. No stated cut-off is given here; in the data, active means inhibition above about 32%; inactive means the rest.

Test: TEAD-YAP interaction inhibition, primary screen, TEAD-YAP interaction inhibitor project, luminescence, HEK-TIYL cells (AID 1259422);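 further: 0% = median of test compound wells and 100% = reference inhibitor wells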
Settings: TEAD-Gal4/YAP UAS-luciferase luminescence, at 9.12 µM, stronger effect = higher value

SMILES | inhibition
CC(=O)c1cccc(NC(=O)c2ncoc2-c2ccc(Cl)cc2)c1 | 2.52% (inactive)
COc1cccc(-c2ccccc2NC(=O)C2CCN(Cc3ccccn3)CC2)c1 | 10.6% (inactive)
Cc1cnc(CNc2cc(-c3cncc(-c4ccc(F)cc4)c3)nc(C)n2)cn1 | 33% (active)
CCc1ccc(-c2nc3cc(NC(=O)c4ccc(Cl)cc4)ccc3o2)cc1 | 7.97% (inactive)
O=C(NCc1ccccc1)c1csc(Nc2ccc(N3CCOCC3)cc2)n1 | 35% (active)
Cc1nnc(NC(=O)CSc2nc3ccccc3cc2C#N)s1 | -10.2% (inactive)
CCOC(=O)c1c(NC(=S)NC(=O)c2ccccc2)sc2c1CC(C)(CC)OC2 (stereo not drawn) | 8.08% (inactive)
CCCCSc1nnc2c(n1)OC(c1cccc(Cl)c1)Nc1ccccc1-2 (stereo not drawn) | -39.8% (inactive)
O=C(CN1CCOCC1)NCC1(c2ccccc2)CCCC1 | 4.7% (inactive)
CCOc1cc(/C=C2/C(=N)N3N=C(CC)SC3=NC2=O)cc(Cl)c1OCCOc1ccccc1 | -11.5% (inactive)
COC(=O)N1CCC(C(=O)N(C)C(c2ccc(F)cc2)c2ccccn2)CC1 (stereo not drawn) | 11.1% (inactive)
CCCCc1ccc(-c2nc(C=Nc3cc([N+](=O)[O-])ccc3C)c(O)o2)cc1 | -9.75% (inactive)
Clc1ccccc1-c1noc(-c2ccc(-c3ccccc3)cc2)n1 | 6.4% (inactive)
COc1ccc(-c2nc3ncnc(NCc4ccccc4)c3[nH]2)cn1 | 45% (active)
CN1CCc2nc(NC(=O)c3ccc(Cl)cc3Cl)sc2C1 | -69.8% (inactive)
CCOc1ccccc1C1C(C#N)=C(N)Oc2ccc3ccccc3c21 (stereo not drawn) | -6.22% (inactive)
CN(C)CCNc1nc2c(c(=O)n(C)c(=O)n2C)n1Cc1ccc(F)cc1 | 10.5% (inactive)
COc1ccc(C)c(Cn2c(-c3nonc3N)nc3ccccc32)c1 | 53.5% (active)
O=C(Cn1cnc2ccccc2c1=O)NCc1ccccc1 | 2.51% (inactive)
C/C(CC(=O)NC1CCCCC1)=N\NC(=O)c1ccncc1 | 2.69% (inactive)

SMILES | inhibition
CCOC(=O)C1=CN(Cc2ccc(Cl)cc2)C=C(C(=O)OCC)C1c1cccc(OCc2ccccc2)c1 | 5.47% (inactive)
CCC(CC)=NNC(=O)c1cc(C)nc2ccccc12 | 48.1% (active)
CN(C)c1ccc(C=NCC(O)CN=Cc2ccc(N(C)C)cc2)cc1 (stereo not drawn) | 3.49% (inactive)
Fc1ccc(CNc2ccnc3c(-c4ccsc4)cnn23)cc1 | -14.1% (inactive)
CC1=C(C(=O)OCc2ccccc2)C(c2ccccc2F)CC(=O)N1 (stereo not drawn) | 0.13% (inactive)
O=C(CNC1=NCCCCC1)c1ccc(-c2ccccc2)cc1 | -23.5% (inactive)
O=C(COc1ccc(Cl)cc1Cl)N1CCCc2ccccc21 | -11.7% (inactive)
Cn1c(SCC(=O)c2ccc([N+](=O)[O-])cc2)nnc1C(F)(F)F | 4.67% (inactive)
CCOc1ccccc1Nc1nnc(Cc2ccc(OC)cc2)c(=O)[nH]1 | 3.03% (inactive)
COc1ccccc1NC(=O)Nc1nnc(CSCc2ccc(F)cc2)s1 | 11.6% (inactive)
COc1ccc(C2CC(C(F)(F)F)n3ncc(C(=O)NCc4cccs4)c3N2)cc1OC (stereo not drawn) | -29.4% (inactive)
c1ccc(Nc2nc3ncnc(NCc4cccnc4)c3[nH]2)cc1 | -5.96% (inactive)
C=CCNS(=O)(=O)c1cc(C(=O)Nc2ccccc2C(F)(F)F)ccc1F | -7.91% (inactive)
COc1cc(/C=C2/SC(N)=NC2=O)cc(OC)c1OC | 6.04% (inactive)
COc1ccc(-n2cnc3cc(C(=O)NCc4ccccc4OC)ccc32)cc1 | 4% (inactive)
Cn1cc(-c2cc(Nc3ccc(N4CCOCC4)cn3)ncc2Cl)cn1 | 38.9% (active)
CC(=O)Nc1ccc(NC(=O)c2cc3nc(C)ccc3o2)cc1 | 6.06% (inactive)
COc1ccc(NC(=O)CS(=O)CC(=O)Nc2ccccc2-c2ccccc2)cc1 (stereo not drawn) | -6.02% (inactive)
Cc1cccc(NC(=O)Cn2c(-c3cccs3)noc2=O)c1 | 33.3% (active)
COCCN(C(=O)CN1C(=O)c2ccccc2C1=O)C1(C(=O)Nc2ccccc2)CCCC1 | 4.63% (inactive)

SMILES | inhibition
O=C(O)CCNCCC(=O)c1ccccc1 | -12.1% (inactive)
COc1ccc2occ(C(=O)c3ccc(N=C(C)N(C)C)cc3)c2c1 | -23.4% (inactive)
CCOc1ccccc1C1C(C(=O)OC)=C(C)NC2=C1C(=O)CC(c1ccccc1)C2 (stereo not drawn) | -5.16% (inactive)
CCOC(=O)C1(CCOc2ccccc2)CCN(Cc2cnn(C(C)C)c2)CC1 | 10.3% (inactive)
O=C(Nc1ccc(C23CC4CC(CC(C4)C2)C3)cc1)c1cccs1 | 85.4% (active)
CN(CCO)c1ccc(/C=N/Nc2nncc3ccccc23)cc1 | 76.3% (active)
COc1ccccc1N1CCN(CC(O)COc2ccc(C#N)cc2)CC1 (stereo not drawn) | 0.33% (inactive)
O=C(Nc1cccc(Cl)c1)Nc1noc2c1COc1ccccc1-2 | -1.02% (inactive)
CC(Cl)/C(O)=C(\C#N)c1nc2ccccc2[nH]1 (stereo not drawn) | -6.03% (inactive)
COc1cc(C(=O)NCc2n[nH]c(=S)n2-c2ccccc2)cc(OC)c1OC | 3.36% (inactive)
NC(=O)c1c(NC(=O)Cc2ccccc2)sc2c1CCCCC2 | -7.09% (inactive)
O=[N+]([O-])/C=C/c1ccc2c(ccn2Cc2ccccc2)c1 | 33.9% (active)
COc1ccc(Cc2nnc(N/N=C/c3ccccc3O)[nH]c2=O)cc1OC | 85.4% (active)
CN(C)CCNc1ccnc2c(-c3ccc(F)c(Cl)c3)cnn12 | -31.8% (inactive)
N#C/C(=C\c1ccc(-c2ccc(S(N)(=O)=O)cc2)o1)C(N)=O | -6.41% (inactive)
Cc1cc(C)nc(/N=C(\N)Nc2cccc(C(F)(F)F)c2)n1 | 36.7% (active)
O=C(Cc1ccc(Cl)c(Cl)c1)N1CCC(O)(c2ccccn2)CC1 | 0.43% (inactive)
CC(=O)c1c(C)[nH]c(C(=O)N2CCN(c3ccc(Cl)cc3)CC2)c1C | 12.3% (inactive)
